# Measured values reported in PubChem BioAssay.
# Activity calls are given as the source filed them.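 Rule for the calls, unless noted: active = normalized viability below 100% at a tested concentration; inactive = the rest.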
# Tests used:
# [1] = ovarian cancer cell viability with rucaparib, profiling panel, oncology-focused library, rucaparib conditional (AID 1508598); settings: patient-derived ovarian cancer cells, CellTiter-Glo viability, 144 h, stronger effect = lower value
# [2] = target: NAD(+) hydrolase SARM1 (Homo sapiens) (UniProt Q6SZW1); test: SARM1 TIR NADase inhibitors, cell lysate, NAD-Glo luminescence (AID 1508614;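 active = compound whose remaining NAD level is above about 45 nM, limit read from the data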;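 note: higher remaining NAD means stronger inhibition of SARM1 NADase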); settings: SAM-TIR HEK293T lysate NADase, at 1 µM, stronger effect = higher value
# [3] = LFS_MB_P medulloblastoma growth inhibition, cell-based, chromothripsis tumors, cisplatin or BGB combos (AID 1671449; in the data active = inhibition above about 80%;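 note: cells exposed for 96 hours; 0% = vehicle DMSO and 100% = killing by high DMSO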); settings: LFS_MB_P medulloblastoma cells
# [4] = HDN33 neuroblastoma growth inhibition, cell-based, chromothripsis tumors, cisplatin or BGB combos (AID 1671450; in the data active = inhibition above about 80%;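 note: cells exposed to compound for four days; 0% = vehicle DMSO and 100% = cell killing by high DMSO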); settings: HDN33 neuroblastoma cells, stronger effect = higher value
# [5] = ICB984 medulloblastoma cell growth inhibition, synergistic combos for chromothripsis tumors, cisplatin or BGB combos (AID 1671451; call rule not given here;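 note: cells exposed for 96 hours before readout; 0% = vehicle DMSO and 100% = killing by high DMSO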); settings: ICB984 medulloblastoma cells, drug combinations, stronger effect = higher value
# [6] = HTB85 osteosarcoma cell growth inhibition, synergistic combos for chromothripsis tumors, BGB or cisplatin IC20 combos (AID 1671453; in the data active = inhibition above about 80%;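 note: cells exposed for 96 hours before readout; 0% = vehicle DMSO and 100% = high DMSO killing control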); settings: HTB85 osteosarcoma cells, drug combinations, stronger effect = higher value
# [7] = MDA-MB-436 breast carcinoma cell growth inhibition, synergistic combos for chromothripsis tumors, BGB or cisplatin combos (AID 1671458; call rule not given here;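 note: cells exposed for 96 hours; 0% = vehicle DMSO and 100% = killing by high DMSO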); settings: MDA-MB-436 breast carcinoma growth inhibition, drug combinations, stronger effect = higher value
# Chain of NAD(+) hydrolase SARM1 (Homo sapiens) (Q6SZW1 whole entry, looked up): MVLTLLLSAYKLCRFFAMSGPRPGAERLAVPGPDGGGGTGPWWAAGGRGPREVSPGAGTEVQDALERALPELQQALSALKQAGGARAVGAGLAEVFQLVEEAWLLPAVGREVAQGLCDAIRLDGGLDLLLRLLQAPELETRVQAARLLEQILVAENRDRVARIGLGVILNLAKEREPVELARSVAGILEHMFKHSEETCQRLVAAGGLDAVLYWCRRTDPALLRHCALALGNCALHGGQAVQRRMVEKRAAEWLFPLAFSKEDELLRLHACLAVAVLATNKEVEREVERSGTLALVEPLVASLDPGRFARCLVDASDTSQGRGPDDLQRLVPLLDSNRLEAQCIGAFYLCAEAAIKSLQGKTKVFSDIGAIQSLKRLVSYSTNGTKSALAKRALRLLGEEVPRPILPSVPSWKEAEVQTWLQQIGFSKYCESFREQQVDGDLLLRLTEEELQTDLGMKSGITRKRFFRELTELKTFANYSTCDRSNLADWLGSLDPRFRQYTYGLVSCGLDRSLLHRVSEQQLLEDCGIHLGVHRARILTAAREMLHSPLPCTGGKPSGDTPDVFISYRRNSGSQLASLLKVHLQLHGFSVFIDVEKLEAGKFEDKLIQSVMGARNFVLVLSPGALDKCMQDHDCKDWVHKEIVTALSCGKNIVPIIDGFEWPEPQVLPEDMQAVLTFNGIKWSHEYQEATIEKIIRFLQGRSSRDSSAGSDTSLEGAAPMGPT
structure (smiles),measurement,setting,value
O=C(CCCCCCC(=O)Nc1ccccc1)NO,viability,"[1]; at 0.0195 µM, OCI-C5x cells, with rucaparib 10 µM, 100% = cells with rucaparib alone",111% (inactive)
same,viability,"[1]; at 0.0195 µM, OCI-C5x cells, without rucaparib",114% (inactive)
same,viability,"[1]; at 0.0195 µM, OCI-P5x cells, with rucaparib 20 µM, 100% = cells with rucaparib alone",112% (inactive)
same,viability,"[1]; at 0.0195 µM, OCI-P5x cells, without rucaparib",93.3% (active)
same,viability,"[1]; at 0.0781 µM, OCI-C5x cells, with rucaparib 10 µM, 100% = cells with rucaparib alone",110% (inactive)
same,viability,"[1]; at 0.0781 µM, OCI-C5x cells, without rucaparib",108% (inactive)
same,viability,"[1]; at 0.0781 µM, OCI-P5x cells, with rucaparib 20 µM, 100% = cells with rucaparib alone",96.2% (active)
same,viability,"[1]; at 0.0781 µM, OCI-P5x cells, without rucaparib",83% (active)
same,viability,"[1]; at 0.313 µM, OCI-C5x cells, with rucaparib 10 µM, 100% = cells with rucaparib alone",57.7% (active)
same,viability,"[1]; at 0.313 µM, OCI-C5x cells, without rucaparib",57.4% (active)
same,viability,"[1]; at 0.313 µM, OCI-P5x cells, with rucaparib 20 µM, 100% = cells with rucaparib alone",61.2% (active)
same,viability,"[1]; at 0.313 µM, OCI-P5x cells, without rucaparib",46.1% (active)
same,viability,"[1]; at 1.25 µM, OCI-C5x cells, with rucaparib 10 µM, 100% = cells with rucaparib alone",73.9% (active)
same,viability,"[1]; at 1.25 µM, OCI-C5x cells, without rucaparib",52.8% (active)
same,viability,"[1]; at 1.25 µM, OCI-P5x cells, with rucaparib 20 µM, 100% = cells with rucaparib alone",65.9% (active)
same,viability,"[1]; at 1.25 µM, OCI-P5x cells, without rucaparib",55.9% (active)
same,viability,"[1]; at 5 µM, OCI-C5x cells, with rucaparib 10 µM, 100% = cells with rucaparib alone",8.43% (active)
same,viability,"[1]; at 5 µM, OCI-C5x cells, without rucaparib",7.74% (active)
same,viability,"[1]; at 5 µM, OCI-P5x cells, with rucaparib 20 µM, 100% = cells with rucaparib alone",8.03% (active)
same,viability,"[1]; at 5 µM, OCI-P5x cells, without rucaparib",14.8% (active)
same,remaining NAD,[2],10 nM (inactive)
same,inhibition,"[3]; at 0.5 µM, stronger effect = higher value",76.8% (inactive)
same,inhibition,"[3]; measured here: combination with BGB IC20, at 0.005 µM",-24%
same,inhibition,"[3]; measured here: combination with BGB IC40, at 0.005 µM",-25.1%
same,inhibition,"[3]; measured here: combination with BGB IC40, at 0.05 µM",-21.7%
same,inhibition,"[3]; measured here: combination with cisplatin, at 0.5 µM, stronger effect = higher value",48.5%
same,inhibition,"[3]; measured here: combination with cisplatin, at 5 µM, stronger effect = higher value",107%
same,inhibition,"[4]; BGB combo, at 5 µM",92.3%
same,inhibition,[4]; at 0.5 µM,20.4% (inactive)
same,inhibition,"[4]; cisplatin combo, at 5 µM",98%
same,inhibition,"[4]; measured here: with BGB IC20 combination, at 0.5 µM",5.45%
same,inhibition,"[4]; measured here: with cisplatin IC20 combination, at 0.5 µM",18.5%
same,inhibition,"[4]; single agent, at 5 µM",96.3%
same,inhibition,"[5]; BGB IC20 combo, at 0.005 µM",-9.97%
same,inhibition,"[5]; BGB IC40 combo, at 0.005 µM",-34%
same,inhibition,"[5]; BGB IC40 combo, at 0.05 µM",71.5%
same,inhibition,[5]; at 0.5 µM,-21.1% (inactive)
same,inhibition,"[5]; cisplatin combo, at 0.05 µM",70.7%
same,inhibition,"[5]; cisplatin combo, at 0.5 µM",-19.8%
same,inhibition,"[5]; cisplatin combo, at 5 µM",-86.6%
same,inhibition,"[5]; measured here: 5 uM single agent, at 5 µM",-52.1%
same,inhibition,[6]; at 0.5 µM,1.09% (inactive)
same,inhibition,"[6]; measured here: with BGB IC20, at 0.5 µM",-18.4%
same,inhibition,"[6]; measured here: with BGB IC20, at 5 µM",80.9%
same,inhibition,"[6]; measured here: with cisplatin IC20, at 0.5 µM",21.1%
same,inhibition,"[6]; measured here: with cisplatin IC20, at 5 µM",89.9%
same,inhibition,"[6]; single agent, at 5 µM",87.5%
same,inhibition,[7]; at 0.5 µM,-18.9% (inactive)
same,inhibition,"[7]; measured here: BGB combination, at 0.5 µM",-38.5%
same,inhibition,"[7]; measured here: BGB combination, at 5 µM",32%
same,inhibition,"[7]; measured here: cisplatin combination, at 0.5 µM",-20.9%
same,inhibition,"[7]; measured here: cisplatin combination, at 5 µM",36.6%
